Inconclusive results are not listed. Calls follow the shape of the dose curve; as a rule, active = well fitted activation curve with a large enough effect; inconclusive = small, poorly fitted or top-dose-only effect; inactive = flat fitted curve, though single readings scatter.
experiment: qHTS for Inhibitors of Cell Surface uPA Generation: Confirmatory Assay for Cherry-picked Compounds; settings: cell surface uPA activity generation, qHTS confirmation; series mostly up to 115 µM; inhibition: at the top concentration; also: 0% is about no effect
How it was run: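 RAW 264.7 cells at 4000/well, incubated overnight, then treated with compounds. After 24 h at 37 C, viability was read by ATPlite luminescence. An increase in signal indicates blocked uPA-dependent LF entry.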

inhibition, inactive:
O=C(c1cc2cc([N+](=O)[O-])ccc2s1)N1CCOCC1 -2.48%
C=CC1=C(C(=O)O)N2C(=O)[C@@H](NC(=O)/C(=N\O)c3csc(N)n3)[C@H]2SC1 (stereo in doubt) 1.1%
CN(C)S(=O)(=O)c1cccc(C(=O)OCC(=O)NCc2ccc3c(c2)OCO3)c1 -1.01%
COc1cccc(NC(=O)N2C3CCCC2CC(NC(C)=O)C3)c1 (centres undefined) 0.143%
COC(/C=C/Nc1ccc(Cl)cc1)=C(C#N)C#N -0.118%
Cc1cccc(CCNC(=O)Cc2ccc(NC3=NC4CS(=O)(=O)CC4S3)cc2)c1 (centres undefined) 5.41%
COc1ccccc1CNC(=O)CCCn1nc(C)c2c(C)n(-c3ccccc3)nc2c1=O -2.78%
O=C(Cc1n[nH]c(=O)c2ccccc12)Nc1cccc(S(=O)(=O)N2CCCCCC2)c1 -3.3%
C[C@H]1CN([C@@H](C)CO)C(=O)c2cc(NS(=O)(=O)c3ccc(Cl)cc3)ccc2O[C@@H]1CN(C)CC1CCCCC1 1.71%
O=C(CC1(O)C(=O)Nc2ccccc21)c1cccc(Br)c1 (centres undefined) -0.164%
O=C(O)CCc1nn2c3ccccc3n(CC(=O)O)c2nc1=O -3.3%
CC(NC(=O)C1CCC(C(=O)NC(C)c2ccccc2)CC1)c1ccccc1 (centres undefined) 0.975%
COc1ccc(C2=NOC(CNC(N)=S)C2)cc1 (centres undefined) -3.56%
CCCCNC(=O)c1cc2c(-c3ccc(Cl)cc3)nn(C)c2s1 -0.855%
COc1cc2oc(=O)ccc2cc1[C@H](O)[C@@H](O)C(C)(C)O -1.24%
CN(c1ccccc1)S(=O)(=O)c1ccc(C(=O)Nc2nnc(C3CC3)o2)cc1 -2.74%
Cc1ccccc1C(=O)Nc1ccccc1N1CCCCC1 0.132%
Cc1nn(CC(=O)OCC(=O)NC(C)c2ccccc2)c(C)c1[N+](=O)[O-] (centres undefined) -1.75%
COc1ccccc1NNC(=O)C(O)(c1ccccc1OC)c1ccccc1OC 1.06%

Source: PubChem BioAssay AID720519 (National Center for Advancing Translational Sciences (NCATS), 2013)
